Reference: PubChem BioAssay AID1159580 (chemical genetic matrix, 2015)
The campaign covered roughly 5,500 compounds. About 2,000 (36%) were called active. About 18% were inconclusive and are not listed. No stated cut-off is given here; in the data, active means normalized growth mostly below about 0.91 (no sharp cut-off); inconclusive means no clear call, values can overlap the other calls; inactive means mostly above about 0.92. The list shows a part of the results.

Assay: chemical genetic growth profiling, strain panel (AID 1159580);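 further: tested at 20 µM; growth read once vehicle control cultures reached saturation at 30 °C; 1 = growth at the plate median or of vehicle wells; lower values mean less growth of the strain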
Conditions: growth OD

Measured: normalized growth

CC(=O)N=c1sc(S(N)(=O)=O)nn1C
inactive: S. cerevisiae deletion strains, locus YJR075W, strain HOC1, hits give low values 1 | S. cerevisiae deletion strains, locus YKL009W, strain mrt4, hits give low values 1 | S. cerevisiae deletion strains, locus YKL068W, hits give low values 1 | S. cerevisiae deletion strains, locus YKL085W, strain MDH1 (second series), hits give low values 1.01 | S. cerevisiae deletion strains, locus YKL085W, strain MDH1, hits give low values 1.01 | S. cerevisiae deletion strains, locus YKL160W, strain elf1, hits give low values 1.01 | S. cerevisiae deletion strains, locus YKL190W, strain CNB1, hits give low values 1.01 | S. cerevisiae deletion strains, locus YKR001C, strain vps1, hits give low values 0.998 | S. cerevisiae deletion strains, locus YKR026C, strain gcn3, hits give low values 1.01 | S. cerevisiae deletion strains, locus YKR091W, strain srl3, hits give low values 1 | S. cerevisiae deletion strains, locus YLL001W, strain dnm1, hits give low values 1.01 | S. cerevisiae deletion strains, locus YLL026W, hits give low values 1.01 | S. cerevisiae deletion strains, locus YLL041C, strain sdh2, hits give low values 1.01 | S. cerevisiae deletion strains, locus YLR027C, strain aat2, hits give low values 1.01 | S. cerevisiae deletion strains, locus YLR039C, strain RIC1, hits give low values 1.02 | S. cerevisiae deletion strains, locus YLR058C, strain SHM2, hits give low values 1.01 | S. cerevisiae deletion strains, locus YLR102C, strain apc9, hits give low values 1 | S. cerevisiae deletion strains, locus YLR113W, strain HOG1, hits give low values 1.07 | S. cerevisiae deletion strains, locus YLR221C, strain rsa3, hits give low values 1 | S. cerevisiae deletion strains, locus YLR258W, strain gsy2, hits give low values 1.01 | S. cerevisiae deletion strains, locus YLR262C, strain YPT6 (second series), hits give low values 1.02 | S. cerevisiae deletion strains, locus YLR262C, strain YPT6, hits give low values 1.04 | S. cerevisiae deletion strains, locus YLR268W, strain sec22, hits give low values 1 | S. cerevisiae deletion strains, locus YLR320W, strain mms22, hits give low values 1.04 | S. cerevisiae deletion strains, locus YLR330W, strain CHS5, hits give low values 1.01 | S. cerevisiae deletion strains, locus YLR342W, strain FKS1 (second series), hits give low values 1.08 | S. cerevisiae deletion strains, locus YLR342W, strain FKS1, hits give low values 1.02 | S. cerevisiae deletion strains, locus YLR357W, strain rsc2, hits give low values 1.03 | S. cerevisiae deletion strains, locus YLR370C, strain arc18, hits give low values 1.01 | S. cerevisiae deletion strains, locus YLR371W, strain rom2, hits give low values 1.02 | S. cerevisiae deletion strains, locus YLR384C, strain iki3, hits give low values 1 | S. cerevisiae deletion strains, locus YLR418C, strain cdc73, hits give low values 1.04 | S. cerevisiae deletion strains, locus YML016C, strain PPZ1, hits give low values 1.01 | S. cerevisiae deletion strains, locus YML032C, strain rad52, hits give low values 0.993 | S. cerevisiae deletion strains, locus YML120C, strain ndi1, hits give low values 1 | S. cerevisiae deletion strains, locus YML124C, strain tub3, hits give low values 1.01 | S. cerevisiae deletion strains, locus YMR058W, strain fet3, hits give low values 1.01 | S. cerevisiae deletion strains, locus YMR078C, strain ctf18, hits give low values 1.01 | S. cerevisiae deletion strains, locus YMR125W, strain sto1, hits give low values 1.01 | S. cerevisiae deletion strains, locus YMR129W, hits give low values 1.01 | S. cerevisiae deletion strains, locus YMR205C, strain PFK2, hits give low values 1.01 | S. cerevisiae deletion strains, locus YMR223W, strain ubp8, hits give low values 1.03 | S. cerevisiae deletion strains, locus YMR231W, strain pep5, hits give low values 1.01 | S. cerevisiae deletion strains, locus YMR307W, strain GAS1, hits give low values 1.03 | S. cerevisiae deletion strains, locus YNL067W, strain RPL9B, hits give low values 0.988 | S. cerevisiae deletion strains, locus YNL071W, strain lat1, hits give low values 1.01 | S. cerevisiae deletion strains, locus YNL128W, strain TEP1, hits give low values 1.04 | S. cerevisiae deletion strains, locus YNL153C, strain GIM3, hits give low values 0.979 | S. cerevisiae deletion strains, locus YNL183C, strain NPR1, hits give low values 0.984 | S. cerevisiae deletion strains, locus YNL209W, strain ssb2, hits give low values 1.01 | S. cerevisiae deletion strains, locus YNL233W, strain BNI4, hits give low values 0.967 | S. cerevisiae deletion strains, locus YNL248C, strain rpa49, hits give low values 1.02 | S. cerevisiae deletion strains, locus YNL250W, strain rad50, hits give low values 1.04 | S. cerevisiae deletion strains, locus YNL271C, strain bni1, hits give low values 1 | S. cerevisiae deletion strains, locus YNL298W, strain CLA4, hits give low values 1.01 | S. cerevisiae deletion strains, locus YNL307C, strain MCK1, hits give low values 1.02 | S. cerevisiae deletion strains, locus YNL322C, strain KRE1 (second series), hits give low values 1.01 | S. cerevisiae deletion strains, locus YNR049C, strain mso1, hits give low values 1.01 | S. cerevisiae deletion strains, locus YNR052C, strain pop2, hits give low values 1.02 | S. cerevisiae deletion strains, locus YOL006C, strain TOP1, hits give low values 0.974 | S. cerevisiae deletion strains, locus YOL012C, strain htz1 1.13 | S. cerevisiae deletion strains, locus YOL147C, strain pex11, hits give low values 1.01 | S. cerevisiae deletion strains, locus YOR001W, strain rrp6, hits give low values 1.01 | S. cerevisiae deletion strains, locus YOR061W, strain CKA2, hits give low values 1.01 | S. cerevisiae deletion strains, locus YOR069W, strain VPS5, hits give low values 1.01 | S. cerevisiae deletion strains, locus YOR070C, strain gyp1, hits give low values 1.02 | S. cerevisiae deletion strains, locus YOR080W, strain dia2, hits give low values 1.02 | S. cerevisiae deletion strains, locus YOR083W, strain WHI5, hits give low values 1.01 | S. cerevisiae deletion strains, locus YOR106W, strain vam3, hits give low values 1.01 | S. cerevisiae deletion strains, locus YOR136W, strain idh2, hits give low values 0.997 | S. cerevisiae deletion strains, locus YOR144C, strain elg1, hits give low values 0.997 | S. cerevisiae deletion strains, locus YOR184W, strain ser1, hits give low values 1.02 | S. cerevisiae deletion strains, locus YOR231W, strain MKK1, hits give low values 1.08 | S. cerevisiae deletion strains, locus YOR265W, strain rbl2, hits give low values 1.01 | S. cerevisiae deletion strains, locus YOR270C, strain vph1, hits give low values 1.02 | S. cerevisiae deletion strains, locus YOR290C, strain snf2, hits give low values 1.03 | S. cerevisiae deletion strains, locus YOR316C, strain cot1, hits give low values 1 | S. cerevisiae deletion strains, locus YPL051W, strain arl3, hits give low values 1.01 | S. cerevisiae deletion strains, locus YPL055C, strain LGE1, hits give low values 0.939 | S. cerevisiae deletion strains, locus YPL078C, strain atp4, hits give low values 1.01 | S. cerevisiae deletion strains, locus YPL106C, strain sse1, hits give low values 1.03 | S. cerevisiae deletion strains, locus YPL240C, strain hsp82, hits give low values 1.01 | S. cerevisiae deletion strains, locus YPL241C, strain CIN2, hits give low values 1.01 | S. cerevisiae deletion strains, locus YPL256C, strain CLN2, hits give low values 1.08 | S. cerevisiae deletion strains, locus YPR119W, strain clb2, hits give low values 1 | S. cerevisiae deletion strains, locus YPR141C, strain kar3, hits give low values 1.01 | S. cerevisiae deletion strains, locus YPR163C, strain tif3, hits give low values 1.01 | S. cerevisiae deletion strains, locus YPR167C, strain met16, hits give low values 1 | S. cerevisiae deletion strains, strain wtn01, hits give low values 1 | S. cerevisiae strains, strain wild type, hits give low values 1
